RE007 growth inh – qHTS Assay for Inhibitors of the HIV-1 protein Vpr. S. pombe RE007 Vpr strain, BacTiter-Glo ATP luminescence, 24 h. Potency, µM (highest dose often 92.2 µM), for inactives: at the top dose activity change, negative = less growth, most hits filed as inhibitors. AID 651644, 2012. actives 0.21% (n = 360,000); active means well fitted falling curve with a large enough effect; inconclusive means small, poorly fitted or top-dose-only effect; inactive means no such curve, though single readings can be large or run the other way; further: potency means the concentration at half of the fitted maximal effect; nearly all actives have a fitted effect of over 50% in size
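Fission yeast RE007 carrying one integrated HIV-1 vpr copy, seeded at OD 0.01 in PMG+AL medium with 23 nL pinned compound. Grown 24 h at 30 degrees; viability read by BacTiter-Glo luminescence after 5 min.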
FMDV inh – High Throughput Screening for Foot and Mouth Disease Virus Antivirals | Potency, µM (doses to about 57.9 µM), inactives show at the top dose activity change, negative = inhibition, most hits filed as inhibitors | FMDV antiviral cell-based qHTS | actives 1.2% (n = 410,000); calls by dose curve; tested in HEK293T cells; further: read-out not given here; potency means the concentration at half of the fitted maximal effect; nearly all actives have a fitted effect of over 45% in size
HCMV inh – qHTS Assay for inhibitors of the human cytomegalovirus (HCMV); HFF cells, HCMV-luciferase reporter, 72 h; hits give low values; activity change, negative = inhibition, % at 57.5 µM; actives 4.5% (n = 410,000); AID 1259415, 2018; in the data active means activity change below about -60%; inconclusive means no clear call, values can overlap the other calls; inactive means above about -39%
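Steps: HFFs plated, 16 h 37C; compounds added; HCMV-luciferase added to MOI 1 PFU/cell; 72 h 37C; OneGlo reagent, 5 min room temperature; luminescence read, normalized to controls.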
Tb PYK inh – qHTS of Trypanosoma Brucei Inhibitors. pyruvate kinase (Trypanosoma brucei), Q57TT1. TbPYK enzyme, Kinase-Glo Plus ATP luminescence, 45 min. Potency, µM (doses to about 76.8 µM), inactives show at the highest dose activity, negative = inhibition, most hits filed as inhibitors. actives 0.12% (n = 410,000). AID 624173, 2012; further: potency means the concentration at half of the fitted maximal effect; nearly all actives have a fitted effect of over 50% in size
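Activity of T. brucei pyruvate kinase was followed by Kinase-Glo Plus luminescence after the enzyme reacted 45 min at room temperature with 130 uM ADP (final) and substrate. Test compounds were added before ADP at multiple concentrations.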
Sm TGR block – qHTS Assay for the Inhibitors of Schistosoma Mansoni Peroxiredoxins; Schistosoma mansoni thioredoxin glutathione reductase (TGR), Q962Y6; actives 3% (n = 360,000); Potency, µM (top dose mostly 114 µM), for inactives: at the top dose activity change, negative = inhibition, hits mostly inhibitors; purified TGR, DTNB reduction, TNB absorbance 405 nm; further: potency means the concentration at half of the fitted maximal effect; nearly all actives have a fitted effect of over 60% in size
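Kinetic colorimetric format: TGR-catalysed, NADPH-driven DTNB reduction monitored via TNB absorbance. Enzyme dispensed at 20 nM; compound exposure 15 min at room temperature before reaction start.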
FBPA Giardia inh – qHTS Assay for Inhibitors of Fructose-1,6-bisphosphate Aldolase from Giardia Lamblia | actives 0.71% (n = 290,000) | purified Giardia FBPA | Potency, µM (titrated, usually from 59.6 µM), without a hit: top-dose activity, negative = inhibition, hits mostly inhibitors | AID 2451, 2010; further: potency means the concentration at half of the fitted maximal effect; nearly all actives have a fitted effect of over 55% in size
Target sequence (A8B2U2 whole entry, looked up): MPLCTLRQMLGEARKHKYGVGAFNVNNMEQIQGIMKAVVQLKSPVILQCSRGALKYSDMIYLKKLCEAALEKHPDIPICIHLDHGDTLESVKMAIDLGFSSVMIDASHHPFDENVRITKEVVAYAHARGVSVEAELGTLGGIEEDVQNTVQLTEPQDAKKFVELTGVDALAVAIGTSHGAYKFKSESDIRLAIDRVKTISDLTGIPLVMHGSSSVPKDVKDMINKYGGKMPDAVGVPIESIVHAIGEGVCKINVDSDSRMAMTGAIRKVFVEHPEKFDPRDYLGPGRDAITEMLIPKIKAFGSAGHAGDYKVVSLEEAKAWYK
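Giardia FBPA (40 nM reagent) was preincubated 10 min at RT with compound (up to 57.5 uM final), then substrate plus GAPDH/TPI/NAD/arsenate coupling system with diaphorase/resazurin was added; resorufin fluorescence (525/598 nm) was read after 20 min.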
* = called active by the depositor; ? = inconclusive; / = no result shown; ! = a repeat was not active; [ ] = dose if it differs, or a comment. An excerpt weighted towards active compounds, which were near 7.7% of everything screened. Unless noted, the call rests on the fitted dose curve; in most records, active means well fitted curve in the direction sought with a large enough effect; inconclusive means small, poorly fitted or top-dose-only effect, or another doubt; inactive means no such curve, though single readings can be large; an effect the other way counts as inactive or inconclusive. On the % scale 0 is the no-effect control and ±100 the full control effect.

SMILES	RE007 growth inh	FMDV inh	HCMV inh	Tb PYK inh	Sm TGR block	FBPA Giardia inh
Cc1ccc(S(=O)(=O)N/N=C\c2ccccc2OCc2ccccc2)cc1	-18%	/	-74*	-11%	12%	-12%
CCOC(=O)C1CCCN(CCC(=O)Nc2ccc(C)c(C)c2)C1 (stereo unspecified)	-5%	0%	-39	7%	2%	-3%
COc1ccc(S(=O)(=O)Nc2cccc(S(=O)(=O)N3CCCCCC3)c2)cc1	36%	25%	6	12%	-1%	3%
Nc1nc(N)c(-c2cccc(C(F)(F)F)c2)c(Cc2cccc(C(F)(F)F)c2)n1	12%	-29%	-75*	3%	/	/
O=C1CCCN1c1ccc(S(=O)(=O)NCCOc2ccccc2)cc1	3%	-28%	-29	-2%	-16%	5%
CCCN(CCC)CCCNC(=O)c1cn(C)c2ccc(S(=O)(=O)N(C)C3CCCCC3)cc2c1=O	-12%	-1%	?	-2%	4%	5%
COc1ccc(NC(=O)c2ccccc2[N+](=O)[O-])cc1	3%	50%	?	-13%	5%	-2%
CCOc1ccccc1CNc1ncnc2c1nc1n2CCCC1	/	-1%	-81*	-7%	0%	/
CSc1oc(-c2ccco2)nc1S(=O)(=O)c1ccc(F)cc1	-10%	-5%	1	-9%	45µM*	-24%
COc1ccc(N(C(=O)COc2ccccc2OC)S(=O)(=O)c2ccc(Cl)cc2)cc1	/	9%	16	3%	-14%	/
CC(C)c1nnc(NC(=O)CSc2nc3ccccc3s2)s1	-10%	19%	-73*	-14%	3%	6%
O=C(Nc1cc(C(=O)NC2CCOCC2)c2c(c1)ncn2C1CCCC1)c1ccccc1	/	-7%	/	/	/	/
CC1(C(=O)Nc2ccc3c(c2)OCO3)CCN1C(=O)Cc1ccc(-c2ccccc2)cc1 (stereo unspecified)	-3%[18.4 µM]	0%	-81*	-4%	/	/
O=C(CCCSc1ccccc1)Nc1nc(-c2ccco2)c(-c2ccco2)s1	10%	0%	25	-19%	?	-9%
COc1ccc(CN2CCN(C(=O)CC(C)C)CC2)c2ccccc12	29%	0%	68	10%	0%	?
Cc1ccc(-c2c(C(=O)N(C)Cc3ccccc3)oc(=O)c3ccccc23)cc1	13%	-2%	-65*!	0%	-2%	-10%
CCc1nnc(NC(=O)COc2ccc(N(C)S(=O)(=O)c3ccc(C)cc3)cc2)s1	11%	-13%	-102*	-1%	9%	0%
CC(C)c1nc(SCC(=O)N2CC(=O)Nc3ccccc32)c2ccccc2n1	-1%	16µM*	-87*	-2%	/	-16%
CN1C2CCC1/C(=C\c1ccccc1F)C(=O)/C2=C/c1ccccc1F	3%	-16%	-72*	-21%	20µM*	4%
Cc1ccc(S(=O)(=O)N(C)C)cc1NC(=S)NC(=O)C12CC3CC(CC(C3)C1)C2	6%	?	-63*	-9%	-14%	-5%
Brc1ccc(N2O[C@H]3C=C[C@@H]2C3)nc1	/	/	41	/	/	/
Cc1cc(=O)[nH]c(NN=Cc2cc(Br)ccc2O)n1	-18%	-4%	-100*	-4%	/	/
Clc1ccc(Nc2nc(-c3ccccc3)c3cc(Cl)ccc3n2)cc1	/	-19%	-61*	-3%	0%	/
O=S(=O)(c1cc(F)ccc1F)N1CCN(c2ncnc3ccccc23)CC1	-5%	10µM*	?	0%	/	/
COc1ccccc1NC(=O)c1ccc(S(=O)(=O)N(C)c2ccccc2)cc1	16%	?	?	2%	5%	/
